Source: PubChem
Sampled rows, rich in hits. Any-hit rate of the full collection: about 3.6%.
Pf apPOL inh – Pf-apPOL inhibitors, biochemical, fluorescence. inhibition, % at 10 µM. hit rate 0.25% among 210,000. Recombinant Pf-apPOL, molecular beacon fluorescence, 1.5 h. AID 1794808, 2022
mHTT-CaM PPI inh – mutant huntingtin-calmodulin interaction inhibitors – biochemical, AlphaScreen, primary screen | P42858 | inhibition, % at 15 µM | AlphaScreen His-mHTT/GST-CaM binding, luminescence | hit rate 3.6% among 190,000
Hits are given with their value; - = inactive; . = no result shown. Rule as the data show it: active = inhibition above about 50%; inactive = the rest.

SMILES | Pf apPOL inh | mHTT-CaM PPI inh
Cc1ccc(N(CC(=O)Nc2ccc(C(C)C)cc2)S(C)(=O)=O)cc1 | - | -
CN1c2cc(F)ccc2C(=O)NC12CCN(C(=O)c1cc(F)cc(F)c1)CC2 | - | -
O=C(c1ccc(Oc2ccccc2)cc1)N1CC(c2nc3ccccc3[nH]2)C1 | - | 100
COc1cc([N+](=O)[O-])ccc1NC(=O)COc1ccc(Br)cc1 | - | -
O=C(Nc1ccc(F)cc1)c1ccc(Br)s1 | - | -
O=C(CCC1CCCC1)N1CCC(Nc2cccnc2)C1 (stereo not drawn) | 67.0 | -
O=C1/C(=C/c2ccc(F)cc2F)Sc2ccccc21 | - | -
O=C(Nc1cccc2nsnc12)c1cc(-c2ccco2)on1 | - | -
Cc1ccccc1N1CCN(CCOc2cccc(Cl)c2)CC1 | - | 93
COc1ccc(NC(=O)CSC2=NC(=O)CC(C)=N2)cc1 | 76 | -
C=C(C)COc1ccc2c(=O)c(-c3ccc(OC)c(OC)c3)c(C)oc2c1 | - | -
COCCCN1COc2ccc3c(=O)c(-c4ccccc4OC)c(C(F)(F)F)oc3c2C1 | - | -
CC(=O)N1CCN(CC(=O)N2N=C(c3ccccc3)CC2c2ccccc2)CC1 (stereo not drawn) | - | -
O=C1C(=Cc2ccc(Br)cc2)Oc2c1ccc1c2CN(Cc2cccnc2)CO1 | - | 83
O=C1CN(C(=O)c2ccc(F)cc2)C(c2ccc(F)cc2)c2cc(F)ccc2N1 (stereo not drawn) | - | -
Cc1cc(C)nc(NS(=O)(=O)c2ccc(NC(=O)C3COc4ccccc4O3)cc2)n1 (stereo not drawn) | - | -
CCSc1nnc(-c2nn(C)c3c2CN(C(=O)c2cc(OC)cc(OC)c2)CC3)n1C | - | -
CCN(CCCNC(=O)C1CCCN(S(=O)(=O)N2CCCC2)C1)c1cccc(C)c1 (stereo not drawn) | - | -
CC(Nc1ccc2oc(=O)ccc2c1)=C1C(=O)CC2C1C2(C)C (stereo not drawn) | - | .
COc1cc(OC)cc(C(=O)N2CCN(C(=O)c3ccc(-c4ccccc4)cc3)CC2)c1 | - | -
Cn1nnc2c(N3CCN(C(=O)C4c5ccccc5Oc5ccccc54)CC3)ncnc21 | - | 58.1
O=c1oc2ccc(Br)cc2cc1-c1nc2ccccc2s1 | - | -
Cc1cccc(C(=O)N=c2sccn2Cc2ccccc2C(=O)N2CCCC2)c1 | - | -
O=C(NCc1ccncc1)C(=O)Nc1ccc(Cl)c(Cl)c1 | - | -
Cc1ccccc1C1C(=O)N(C2CCCCC2)CC(=O)N1C1CCCCC1 (stereo not drawn) | - | -
SMILES | Pf apPOL inh | mHTT-CaM PPI inh
CSc1nnc2c(n1)OC(c1ccco1)Nc1ccccc1-2 (stereo not drawn) | - | -
COc1ccc(-c2cc(C(F)(F)F)n3ncc(C(=O)Nc4cccc(Cl)c4)c3n2)cc1OC | - | -
Cc1cc(NC(=O)c2c(O)c3cccnc3n(-c3cccc(F)c3)c2=O)ccc1F | - | -
Cc1cc2c(c(=O)[nH]1)C(=O)O/C2=C\c1ccc(C)o1 | - | 69.4
Cn1ccc2c(N3CCCC3)cc3c(c21)C1CCC3O1 (stereo not drawn) | - | -
CCN(CCC#N)c1ccc(N=Nc2ccc([N+](=O)[O-])cc2)cc1 | - | 53
COc1cc(CNc2ccc3cn[nH]c3c2)ccc1O | - | -
Cc1ccnc(Nc2ccc(N3CCN(C(=O)C4CCCC4)CC3)nn2)c1 | - | 55
CCN1c2cc(C)ccc2-n2cccc2C12CCN(C(=O)Nc1ccc(OC)cc1)CC2 | - | 56.1
COc1ccc(N=c2oc3c(C)ncc(CO)c3cc2C(=O)Nc2ccccc2)c(OC)c1 | - | -
COc1cc(Br)cc(/C=C/c2ccc3cccc(O)c3n2)c1O | - | -
O=C1/C(=C/c2cccnc2)CN(Cc2ccccc2)C/C1=C\c1cccnc1 | - | -
O=C1C(=O)N(CN2CCC(Cc3ccccc3)CC2)c2ccc(Br)cc21 | - | -
COc1cccc(C=C2Oc3c(ccc4c3CN(Cc3ccccn3)CO4)C2=O)c1 | - | 99
CCCC1CCC2(CCCN2CCOC(=S)Nc2ccccc2)CC1 (stereo not drawn) | - | 61
CS(=O)(=O)Nc1ccc(Cl)c2cccnc12 | - | 86
Cc1noc(-c2ccc(C(F)(F)F)cc2)c1C(=O)NNC(=O)Nc1ccccc1 | - | .
Cc1ccc(-n2nc3c(c2NC(=O)c2c(F)cccc2F)CS(=O)C3)cc1 (stereo not drawn) | - | -
Cc1ccc(CN2CCc3ccccc3C2)o1 | - | -
COCCn1cc2c3c(cccc31)CN(C(=O)NCc1ccc(OC)cc1)CC2 | - | -
Cc1ccc(NC(=O)c2cnc3cc(-c4ccccc4)nn3c2C)cc1 | - | -
CC1(C)N=C(c2ccc(Cl)cc2)C(=O)N1CC(=O)Nc1ccc(F)cc1 | - | -
Cc1ccc2ncc3c(=O)n(CC(=O)Nc4cccc(F)c4)[nH]c3c2c1 | - | 81
CCNC(=O)N1CCCC(c2cccc(C(=O)NCCCN3CCOCC3)c2)C1 (stereo not drawn) | - | -
O=C(CC(=O)Nc1ccc(F)c(Cl)c1)Nc1ccc(F)c(Cl)c1 | - | -
SMILES | Pf apPOL inh | mHTT-CaM PPI inh
Cc1ccc(N2NC(=O)/C(=C\c3ccccc3OCC#N)C2=O)cc1Cl | - | 78
O=[N+]([O-])c1cccc(NCc2c(O)ccc3oc4c(c23)CCCC4)c1 | - | 97
CC1(C)CC(=O)C2=C(C1)Nc1ccccc1NC2c1ccc(-c2ccc([N+](=O)[O-])cc2Cl)o1 (stereo not drawn) | - | -
Cc1ccccc1-n1cc2c(c1-c1ccccc1)c(=O)n(C)c(=O)n2C | - | -
COc1ccc(C)cc1NC(=O)N1CCCC2(C1)Nc1ccccc1NC2=NC(C)(C)C (stereo not drawn) | - | 71.9
CCN(CC)c1ccc(CNc2ccc3c(c2)ncn3C)cc1 | - | 84
CN(C1=CC(=O)c2ccccc2C1=O)c1ccccc1 | - | 60
Cc1cc2c(cc1C)N[C@]1(C[C@H]3CCCC(=O)N4CC[C@@H](C1)[C@@H]34)C(=Nc1ccccc1C)N2 | - | -
COc1cccc(CCC(=O)N2CC3CC2CC3NC(=O)c2ccccc2)c1 (stereo not drawn) | - | -
COc1cc(OC)cc(C(=O)Nc2nc(C(=O)NC(C)c3ccccc3)cs2)c1 (stereo not drawn) | - | -
CCN1CCC2(CC1)C(C#N)=C(N)Oc1n[nH]c(C)c12 | . | -
CCOc1ccc(NC(=O)CN2C(=O)C3CCCN3C(=O)c3ccc(F)cc32)cc1 (stereo not drawn) | - | -
Cc1cccc(NC(=O)CCSc2ccc(Cl)cc2)c1C | - | -
COc1nccnc1NS(=O)(=O)c1ccc(NC(=O)COc2cc(C)c(Cl)c(C)c2)cc1 | - | 50
O=S(=O)(Cc1ccc(C(F)(F)F)cc1)c1c[nH]c2ccccc12 | - | -
COc1ccc2c(Cl)c(C(=O)Nc3cc(C)ccc3C)sc2c1Cl | - | -
CC(C)Cn1cc2c3c(cccc31)CN(C(=O)c1ccccn1)CC2 | - | 88
O=C(Nc1c2c(nn1-c1ccc(F)cc1)CSC2)c1cccs1 | - | 51.0
